Where “and” joins values, the source holds several entries; their conditions need not be identical. Equal entries are not always repeated. Some structures have more than one record in an assay (separate samples or runs), and their calls can disagree. Calls of active or inactive are those of the source. How the source made its calls: active means hit-call score of the fitted dose curve at least 0.9, where 1 is the maximum; inactive means score below 0.9.
read-out: Vascular cell adhesion molecule 1 (VCAM1), VCAM1 (gene 7412); assay: BSK_MyoF_VCAM1: BioMAP Diversity Plus: MyoF Assay for Vascular cell adhesion molecule 1 (VCAM1) Biomarker Activity (AID 2284231); conditions: primary human lung fibroblasts
Experimental: BSK_MyoF is a cell-based, multiplexed-readout assay that uses lung fibroblasts, […], with measurements taken at 24 hours after chemical dosing in a microplate: 96-well plate.BSK_MyoF_VCAM1 is an assay component measured in the BSK_MyoF assay. It measures VCAM-1 antibody related to regulation of gene expression using ELISA technology.Data from the assay component BSK_MyoF_VCAM1 was analyzed at the endpoint, BSK_MyoF_VCAM1, in the positive analysis fitting direction relative to DMSO as the negative control and baseline of activity. Using a type of binding reporter, gain or loss-of-signal activity can be used to understand protein changes. To generalize the intended target to other relatable targets, this assay endpoint is annotated to the 'cell adhesion molecules' intended target family, where the subfamily is 'Immunoglobulin CAM'.
The levels of cell surface (or secreted, indicated by the prefix "s") biomarker endpoints were measured by ELISA. Overt cytotoxicity to cells in confluent adherent cultures (all systems other than the BT system) was assessed by measuring total protein levels using sulforhodamine B (SRB) staining in parallel cultures at the time of biomarker measurements, indicated as SRB endpoints. For proliferation assays for adherent cell types, individual cell types are cultured at sub-confluence and relative cell numbers quantified by SRB staining at time points optimized for each system (48 h: 3C and CASM3C systems; 72 h: BT and HDF3CGF systems; 96 h: SAg system). SRB was performed by staining cells with 0.1% SRB after fixation with 10% TCA and reading wells at 560 nm.Viability and proliferation of PBMC (T cells) was quantified by Alamar Blue reduction for the SAg and BT systems. For PBMC viability (referred to as PBMC Cytotoxicity within the assay endpoint names), cells were plated (75,000/well in a 96-well plate) and then chemical samples added for 1 h before addition of activators, SEB and TSST-1 (20 ng/mL final concentration each). Cells were incubated for 90 h. Then, Alamar Blue (20 uL/well) (Invitrogen, Cat DAL1100) was added for 6 h, and the plates were read with a fluorescence microplate reader at 546/580 nm (excitation/emission). For PBMC proliferation, cells were plated and activated as above but incubated for only 16 h prior to addition of Alamar Blue. Plates were read after 6 h.

SMILES | outcome | AC50
CCOP(=S)(S)OCC | inactive | 
Nc1ccc([N+](=O)[O-])cc1Cl | inactive | 
ClC(Cl)=C(c1ccc(Cl)cc1)c1ccccc1Cl |  | 5.1 µM (active)
CCOP(=S)(NC(C)C)Oc1ccccc1C(=O)OC(C)C (centres undefined) | inactive | 
COC(=O)C(F)(F)C(F)(F)OC(F)(C(F)(F)F)C(F)(F)OC(F)=C(F)F (centres undefined) | inactive | 
OCC(F)(F)OC(F)(F)C(F)(F)OC(F)(F)C(F)(F)OC(F)(F)CO | inactive | 41.2 µM (active)
O=S(=O)(F)C(F)(F)C(F)(F)C(F)(F)C(F)(F)C(F)(F)C(F)(F)C(F)(F)C(F)(F)F | inactive | 
CC(C)Nc1ccc(Nc2ccccc2)cc1 |  | 20 µM (active)
CCOP(=S)(OCC)SCS(=O)(=O)CC | inactive | 
COP(N)(=S)OC | inactive | 
FC(F)(F)C(F)(C(F)(F)F)C(F)(F)C(F)(F)CC1CO1 (centres undefined) | inactive | 
CCCCOCCOP(=O)(OCCOCCCC)OCCOCCCC | inactive | 
N#Cc1cc([N+](=O)[O-])ccc1N | inactive | 
O=P(OCC(Br)CBr)(OCC(Br)CBr)OCC(Br)CBr (centres undefined) |  | 17.4 µM (active)
C=CC(=O)OCC(CC)(COC(=O)C=C)COC(=O)C=C |  | 2.5 µM (active)
C=CC(=O)OCC(F)(F)C(F)F |  | 44.1 µM (active) and 32.7 µM (active)
CC(C)(C)c1ccccc1OP(=O)(Oc1ccccc1)Oc1ccccc1 |  | 33.7 µM (active)
Cc1c([N+](=O)[O-])cc2c(c1[N+](=O)[O-])C(C)(C)CC2(C)C |  | 6.96 µM (active)
NC(=O)C(F)(F)C(F)(F)F | inactive | 

SMILES | outcome | AC50
c1ccc2c(c1)sc1ccccc12 | inactive | 
O=C(O)C(F)(F)OC(F)(F)C(F)(F)OC(F)(F)F | inactive | 
COP(=O)(O)OC | inactive | 
CC(Cl)CN(C)C (centres undefined) |  | 20 µM (active)
O=C(O)C(F)(F)OC(F)(F)C(F)(F)OC(F)(F)C(=O)O | inactive | 
O=c1ssc(Cl)c1Cl |  | 6.69 µM (active)
OCC(F)(F)OC(F)(F)C(F)(F)OC(F)(F)C(F)(F)OC(F)(F)F |  | 54.7 µM (active) and 40.5 µM (active)
O=C(O)C(F)(F)C(F)(F)C(=O)O | inactive | 
CCCCC(CC)COC(=O)c1c(Br)c(Br)c(Br)c(Br)c1C(=O)OCC(CC)CCCC (centres undefined) | inactive | 
CCOP(=S)(OCC)SCSc1ccc(Cl)cc1 | inactive | 
CC(O)C(F)(F)C(F)(F)F (centres undefined) | inactive | 
O=C(O)C=CC(F)(C(F)(F)F)C(F)(F)F | inactive | 
Cc1ccc2c(c1N)C(=O)c1ccccc1C2=O | inactive | 
O=S1(=O)OCC2C(CO1)C1(Cl)C(Cl)=C(Cl)C2(Cl)C1(Cl)Cl (centres undefined) | inactive | 
OCC(F)(F)OC(F)(F)C(F)(F)OC(F)(F)CO | inactive | 
CCOP(=S)(OCC)SCn1nnc2ccccc2c1=O | inactive | 
N#Cc1c(-c2ccc(Cl)cc2)[nH]c(C(F)(F)F)c1Br |  | 0.71 µM (active)
O=C(O)C(F)(OC(F)(F)C(F)(F)C(F)(F)F)C(F)(F)F (centres undefined) | inactive | 
CCCCC(CC)COP(=O)(Oc1ccccc1)Oc1ccccc1 (centres undefined) |  | 11.1 µM (active)

— PubChem BioAssay (EPA / NIEHS)
